Screening results: PubChem, several laboratories
Only some compounds are listed: those with a hit (about 2% of all), similar ones and a draw of the others.
S1P2 ag = S1P2 (human) receptor agonism; O95136; S1P2-expressing cell line, agonist reporter read-out; activation, % at 4.5 µM; 0.46% of 97,000 active; in the data active = activation above about 16%
GALR2 blocker = GALR2 (human) receptor antagonism; O43603; GALR2-expressing cells, antagonist mode; inhibition, % at 4 µM; 0.39% of 140,000 active; AID 828; in the data active = inhibition above about 27%;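 also: cells stimulated with galanin 1-16 at roughly its EC80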
Target sequence (O43603 whole entry, looked up): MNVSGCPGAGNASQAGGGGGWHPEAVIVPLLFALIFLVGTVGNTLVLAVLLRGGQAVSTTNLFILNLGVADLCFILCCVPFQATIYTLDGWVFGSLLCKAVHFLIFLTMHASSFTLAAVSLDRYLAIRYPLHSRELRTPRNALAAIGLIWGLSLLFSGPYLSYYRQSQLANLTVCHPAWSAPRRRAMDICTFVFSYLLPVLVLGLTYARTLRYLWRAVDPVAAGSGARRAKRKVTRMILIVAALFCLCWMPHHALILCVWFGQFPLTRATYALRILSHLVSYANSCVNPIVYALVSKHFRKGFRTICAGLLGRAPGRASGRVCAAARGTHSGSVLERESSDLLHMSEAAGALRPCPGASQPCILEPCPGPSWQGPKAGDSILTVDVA
S1P2 antag = S1P2 (human) receptor antagonism | O95136 | cell-based S1P2 antagonist assay, inhibition at 5 uM | inhibition, % at 5 µM | 0.21% of 97,000 active; in the data active = inhibition above about 45%;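 also: CRE beta-lactamase reporter cells expressing human S1P2 stimulated with S1P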
GALR2 ag = GALR2 (human) receptor agonism | activation, % (no concentration beside the values) | O43603 | AID 803 | GALR2-expressing cells, agonist activation read-out | 0.48% of 140,000 active; in the data active = activation above about 5%, passing the limit was not always enough
PLAP act = activates human placental alkaline phosphatase; purified PLAP enzyme, luminescent substrate read-out; active compounds read high; P05187; activation fold at 20 µM; 1.2% of 96,000 active; in the data active = activation fold above about 2
Each line names hits and unclear results; the compound was inactive in the other large screens.

CC(C)c1ccc(NC(=O)Cn2cccc2C2=NC(c3ccccc3)CO2)cc1 (configuration not stated)	none (no result: S1P2 ag, S1P2 antag, PLAP act)
Cc1nn(Cc2ccc(Cl)c(Cl)c2)c(C)c1NC(=O)c1cn(-c2ccccc2)nc1-c1ccccc1	PLAP act 2.7
Cc1ccc(C2C3=C(CC(C)(C)CC3=O)N(CCN3CCOCC3)C3=C2C(=O)CC(C)(C)C3)cc1	PLAP act 2.1
Cc1cc(Nc2ccc(Cl)cc2)nc(NCc2ccccc2)n1	none (no result: S1P2 ag, S1P2 antag, PLAP act)
CC1=C(C)C(=O)N(c2ccccn2)C1=O	none
COc1ccc(C)cc1NC(=O)CN1CCN(c2ccccc2F)CC1	none (no result: S1P2 ag, S1P2 antag)
O=C(COc1ccccc1Cl)NNC(=O)C1CCCO1 (configuration not stated)	PLAP act 2
O=C(NNC(=O)c1ccc(SCC2CCCO2)c([N+](=O)[O-])c1)c1ccc(Cl)c([N+](=O)[O-])c1 (configuration not stated)	PLAP act 2.4
Cc1cc(N2CCC(C)CC2)nc(NCc2ccccc2)n1	none (no result: S1P2 ag, S1P2 antag, PLAP act)
Cc1ccc(-c2nnc3c4ccccc4c(C)nn23)cc1S(=O)(=O)N1CCN(CCO)CC1	S1P2 ag 17
COCCn1nnnc1CN1CCC(C)CC1	none (no result: PLAP act)
Clc1ccccc1CN(Cc1ccccc1)c1ncnc2nc[nH]c12	none
CC(=O)c1c(C)[nH]c(C(=O)OCC(=O)Nc2cc(Cl)ccc2[N+](=O)[O-])c1C	none (no result: S1P2 ag, S1P2 antag, PLAP act)
CCOc1ccccc1NC(=O)CN(c1ccc(C)cc1)S(=O)(=O)c1c(C)n[nH]c1C	PLAP act 2.1
Cc1sc2ncnc(N3CCCCC3)c2c1C	none
Cc1ccc(-c2csc(C3C(N)=NC(S)=C(C#N)C34CCCCC4)n2)cc1 (configuration not stated)	PLAP act 2.4
Cc1ccc(NC(=S)NNC(=O)c2ccco2)cc1	none
Cc1ccc(C)c(NC(=O)CSc2nc3ccc(N4C(=O)c5ccccc5C4=O)cc3s2)c1	none (no result: S1P2 ag, S1P2 antag, PLAP act)
O=C(Nc1ccccc1)c1ccc(NC2CCCCC2)c(S(=O)(=O)N2CCOCC2)c1	PLAP act 2.1
Cc1cc(Cl)ccc1N(CC(=O)N=Nc1c(O)[nH]c2ccccc12)S(C)(=O)=O	PLAP act 2.1
COCCCNC(=S)NNC(=O)Cn1nc(C)c(Br)c1C	none (no result: S1P2 ag, S1P2 antag, PLAP act)
CCOCCCNC(=S)NNC(=O)CCn1nc(C)c(Br)c1C	PLAP act 2.9
COc1ccc2[nH]c3c(NCCN(C(C)C)C(C)C)ncnc3c2c1	none
CC(C)CSc1nc2c(=O)[nH][nH]c(=O)c2n1Cc1ccccc1	none (no result: PLAP act)
Cc1cc(C(=O)CN2C(=O)NC(c3ccccc3)(c3ccccc3)C2=O)c(C)n1Cc1ccco1	none
c1coc(-c2nnc3sc(Cc4cccs4)nn23)c1	none
COc1ccc(NS(=O)(=O)c2cccc(C(=O)N/N=C(\C)c3ccc(-n4ccnc4)cc3)c2)cc1	PLAP act 2.1
Cc1cccc2sc(NC(=O)c3cccc(S(=O)(=O)N4CCc5ccccc54)c3)nc12	none (no result: S1P2 ag, S1P2 antag, PLAP act)
COCCNC(=O)CN1CCN(C(c2ccccc2)c2ccccc2)CC1	S1P2 ag 55
CCN(CC(=O)NCCc1ccc(S(N)(=O)=O)cc1)Cc1nc2ccccc2c(=O)[nH]1	none (no result: PLAP act)
CC(C)NC(=O)c1ccccc1NC(=O)CCc1ccccc1	none (no result: PLAP act)
C#CCSc1nc(-c2ccccc2)cc(C(F)(F)F)c1C#N	none
O=C(CSc1nnc(-c2csc3c2CCCC3)o1)Nc1ccccc1	PLAP act 2
CCN(CC(=O)Nc1ccccc1Br)Cc1nc2ccccc2c(=O)[nH]1	PLAP act 2.3
C1=C(c2ccccc2)CCN(c2ncnc3nc[nH]c23)C1	PLAP act 2 (no result: S1P2 ag, S1P2 antag)
Cc1ccc(C)c(NC(=S)NNC(=O)c2csc(C(C)C)c2)c1	none (no result: PLAP act)
Nc1nc(Br)c2c(F)cccc2c1-c1ccc(Cl)cc1	S1P2 ag 38, GALR2 ag 13
COc1ccc(-n2nnnc2-c2cn(C)nc2C(F)(F)F)cc1	none
CCOCCCNc1nc(=S)[nH]c2cc(OC)c(OC)cc12	S1P2 ag 449
CCOC(=O)C1=C(O)/C(=C/c2cc(OC)c(OC)c(OC)c2)SC1=Nc1ccc(OC)cc1	S1P2 ag 37 (no result: PLAP act)
Cc1cc(C(=O)CSc2n[nH]c(N)n2)c(C)n1C1CC1	none
COc1ccccc1N(CC(=O)Nc1cccnc1)S(=O)(=O)c1ccccc1	none
CCOc1cc(C2NN=C(c3ccc(C)cc3)S2)ccc1O (configuration not stated)	none (no result: S1P2 ag, S1P2 antag, PLAP act)
CCOc1ccc(OCC)c(NC(=O)CSc2nc3c(c(=O)n(C)c(=O)n3C)n2C(C)C)c1	S1P2 ag 26
